This passage reports growth inhibition results from PubChem BioAssay (NCI).

Values joined by “and” are separate entries in the source; they are usually repeats but may differ in a detail not shown here. Equal values may be shown once. About 79,000 compounds went through this panel and 15% of them were active in at least one assay; those are over-represented in the sample as a whole. Some compounds were tested as several samples or in several runs, with calls that do not always agree. Active and inactive are the calls of the source. Rule as the data show it: active = growth inhibition above about 70%; inactive = the rest.

This assay in a line: NCI Yeast Anticancer Drug Screen. Data for the mlh1 rad18 strain (AID 175). The following applies: S. cerevisiae mlh1 rad18 strain growth inhibition; at 50.0 µM; stronger effect = higher value. The gist of the method: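 Yeast w/ defined DNA-repair lesions; compound exposure; growth vs vehicle controls → % inhibition.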
As to `O=C(/C=C/c1cc(Cl)cc(Cl)c1O)c1cccc(O)c1`, the growth inhibition was 92.7% (active).
Take `NC1CCCCC1N.Nc1c(N=Nc2ccc(-c3ccc(N=Nc4cc(S(=O)(=O)[O-])c5ccccc5c4N)cc3)cc2)cc(S(=O)(=O)[O-])c2ccccc12.[OH3+].[OH3+].[Pt+4]`: the growth inhibition is 85.2% (active).
The value for `COC(=O)CCC(NC(=S)N/N=C(\C)c1ccccn1)C(=O)OC` (stereo not drawn) was 75.5% (active); that for `NC(=O)C(=O)NNc1ccccc1` was 82.7% (active).
As for `COc1cc(C2SCC(=O)N2c2ccc(-c3ccc(-n4c(-c5ccccc5)nc5ccccc5c4=O)cc3)cc2)ccc1O` (stereo not drawn), the growth inhibition is 73.7% (active).
The same measure for `COc1ccc(/C=C/c2sc3ccccc3[n+]2CCCCI)cc1OC`: 95.6% (active); for `Cc1c(C(C)C)cc(OCCO)cc1C(C)C`: 83% (active).
As to `Cc1cc(NCCCCCCCCNc2cc(C)nc3cc(N)ccc23)c2ccc(N)cc2n1`, the growth inhibition was 89.2% (active).
Consider `C=C(Cl)COC(=O)Nc1cccc(Cl)c1`, for which the growth inhibition is 82.5% (active).
Regarding `CC(=O)OC1CC2C(C)(C)C(=O)C=C[C@]2(C)C2CCC3(C)C(=CCC3[C@H](CO)C[C@H](O)C(=O)C(C)(C)O)[C@]12C` (stereo partly drawn), the growth inhibition was 26.1% (inactive).
Turning to `COc1ccc(/C=C/C(=O)c2ccccc2)cc1OC`, the growth inhibition was 17.4% (inactive) and 76.2% (active).
For `COc1c(O)c(C=O)c(Br)c(C=O)c1O`, the growth inhibition is 99% (active).
`O=[N+]([O-])c1cc(Cl)cnc1Br`: the growth inhibition was 28.1% (inactive).
With `Cc1ccc2c(c1)C1(SC(C)C(=O)N1c1ccc(Cl)cc1)C(=O)N2` (stereo not drawn), the growth inhibition was 99% (active).
The value for `COc1cc(CSc2ccc(O)cc2)cc(O)c1O` was 73.5% (active); that for `Cc1ccc2c3ccc4c(c3n(C)c2c1)C(=O)C=CC4=O` was 68% (inactive); that for `O=C(Nc1ccc(Cl)cc1)Nc1nnc2nc(C(C(=O)c3cccc([N+](=O)[O-])c3Cl)c3nc4nnc(NC(=O)Nc5ccc(Cl)cc5)n4[nH]c3=O)c(=O)[nH]n12` was 99.4% (active).
On to `O=C(O)C1CC(c2ccccc2)=NN1c1ccccc1` (stereo not drawn), for which the growth inhibition is 85.2% (active).
As to `CCCCc1ccc(-n2c(C)c(COC(=O)NC)c(COC(=O)NC)c2C)cc1`, the growth inhibition is 91.2% (active).
As for `CCC(=O)c1cc(C(=O)C(=S)SC)cc(C(=O)C(=S)SC)c1`, the growth inhibition was 86.8% (active).
With `CCn1c(O)c(C=Nc2ccccc2)s/c1=N/Nc1nc(-c2ccccc2)cs1`, the growth inhibition is 61.8% (inactive).
The same measure for `Cc1ccccc1N=C(NO)c1ccccc1`: 92.9% (active).
`Cc1nc2ccccc2nc1NNc1ccccc1`: the growth inhibition is 56.6% (inactive).
